From PubChem BioAssay (Tox21) come the findings set out here.

Unmarked numbers belong to inactive results. Records with an inconclusive call do not appear. The source made the active and inactive calls. Calls follow the shape of the dose curve; as a rule, active = well fitted curve in the direction sought with a large enough effect in the repeat runs; inconclusive = weak or mixed curves; inactive = no such curve, though single readings can be large; an effect the other way counts as inactive or inconclusive.

Experiment [1] in a line: Human pregnane X receptor (PXR) small molecule agonists, qHTS cell viability counter screen (AID 1346977). Also: nearly all actives have a fitted effect of over 50% in size. In a few lines: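 After a 5hr pre-incubation, PXR-Luc HepG2 cells received compounds plus positive control in DMSO and were kept 24hr at 37C. Cell viability was quantified by fluorescence from CellTiter-Fluor added for the final hour.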
(In general: Quantitative high-throughput screening tests each substance at several concentrations.)

Experiment [2] is described as follows: Caspase-3/7 induction in HepG2 cells by small molecules, qHTS assay (AID 1346978). Also: nearly all actives have a fitted effect of over 15% in size. In a few lines: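 Caspase-3/7 induction was measured by Caspase-Glo 3/7 luminescence (30 min, room temperature) after a 17 hr compound exposure of wild-type HepG2 cells seeded at 2,000 per well and pre-incubated 5 hr.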
Experiment [3] can be described thus: Caspase-3/7 induction in CHO-K1 cells by small molecules, qHTS cell viability counter screen (AID 1346979). Also: nearly all actives have a fitted effect of over 35% in size. In a few lines:
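Multiplexed with Caspase-Glo 3/7 in CHO-K1 cells, this counter screen added CellTiter-Fluor after 16hr of compound exposure and recorded fluorescence 1hr later.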

Experiment [4] is described as follows: Caspase-3/7 induction in CHO-K1 cells by small molecules, qHTS assay (AID 1346980). Also: nearly all actives have a fitted effect of over 15% in size. In a few lines: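 Luminescent Caspase-Glo 3/7 read (30min, room temperature) quantified apoptosis induction. Cells were wild-type CHO-K1, treated with compound for 17hr at 37 C and 5% CO2.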
The nature of experiment [5]: Caspase-3/7 induction in HepG2 cells by small molecules, qHTS cell viability counter screen (AID 1346981). Also: series mostly up to about 92 µM; nearly all actives have a fitted effect of over 30% in size. In a few lines: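 In this quantitative HTS counter screen, compounds delivered in DMSO were left on unmodified HepG2 cells for 16 hr at 37 C. Viability was then determined fluorometrically with CellTiter-Fluor, in parallel with caspase-3/7 induction in the same wells.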

Experiment [6] concerns the target Nuclear receptor subfamily 1 group I member 2 (Homo sapiens) (UniProt O75469). Kind of experiment: Human pregnane X receptor (PXR) small molecule agonists, qHTS assay (AID 1346982). Also: nearly all actives have a fitted effect of over 35% in size. Also: potency is read from the fitted curve at half-maximal effect. In a few lines:
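Reporter HepG2 cells expressing PXR-Luc are cultured in charcoal-stripped FBS (5%), treated with compounds for 24 hr at 37 C, and assayed by ONE-Glo luminescence after 30 min at room temperature.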

Experiment [7] concerns the target Cytochrome P450 2D6 (Homo sapiens) (UniProt P10635). Kind of experiment: Cytochrome P450 Family 2 Subfamily D Member 6 (CYP2D6) small molecule antagonists: luciferase reporter qHTS assay (AID 1671196). Also: nearly all actives have a fitted effect of over 50% in size. Also: potency is read from the fitted curve at half-maximal effect. In a few lines:
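Test chemicals meet CYP2D6 plus proluciferin substrate (10 min, RT); NADPH regenerating solution then drives turnover for 1 h. Detection reagent halts the reaction; luminescence measured after 20 min.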
A general note: A reporter such as luciferase makes a cellular process visible.

Experiment [8] addresses Cytochrome P450 2C19 (Homo sapiens) (UniProt P33261). Kind of experiment: Cytochrome P450 Family 2 Subfamily C Member 19 (CYP2C19) small molecule antagonists: luciferase reporter qHTS assay (AID 1671197). Also: nearly all actives have a fitted effect of over 65% in size. Also: potency is read from the fitted curve at half-maximal effect. In a few lines: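 Luminescent readout of CYP2C19 activity: luciferin product detected 20 min after adding detection reagent. Before that, compound and enzyme-substrate mix preincubated 10 min at room temperature; NADPH-regenerating system started a 1 h, 37C reaction. Ketoconazole as positive control.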

The target of experiment [9] is Cytochrome P450 2C9 (Homo sapiens) (UniProt P11712). Briefly: Cytochrome P450 Family 2 Subfamily C Member 9 (CYP2C9) small molecule antagonists: luciferase reporter qHTS assay (AID 1671198). Also: nearly all actives have a fitted effect of over 50% in size. Also: potency is read from the fitted curve at half-maximal effect. In a few lines: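 Enzyme-substrate mix preincubated with compound 10 min at room temperature; reaction started with NADPH regeneration solution, 1 h 37C. Luminescent luciferin product read after 20 min detection reagent.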
Sequence of Cytochrome P450 2C9 (Homo sapiens) (P11712 whole entry, looked up): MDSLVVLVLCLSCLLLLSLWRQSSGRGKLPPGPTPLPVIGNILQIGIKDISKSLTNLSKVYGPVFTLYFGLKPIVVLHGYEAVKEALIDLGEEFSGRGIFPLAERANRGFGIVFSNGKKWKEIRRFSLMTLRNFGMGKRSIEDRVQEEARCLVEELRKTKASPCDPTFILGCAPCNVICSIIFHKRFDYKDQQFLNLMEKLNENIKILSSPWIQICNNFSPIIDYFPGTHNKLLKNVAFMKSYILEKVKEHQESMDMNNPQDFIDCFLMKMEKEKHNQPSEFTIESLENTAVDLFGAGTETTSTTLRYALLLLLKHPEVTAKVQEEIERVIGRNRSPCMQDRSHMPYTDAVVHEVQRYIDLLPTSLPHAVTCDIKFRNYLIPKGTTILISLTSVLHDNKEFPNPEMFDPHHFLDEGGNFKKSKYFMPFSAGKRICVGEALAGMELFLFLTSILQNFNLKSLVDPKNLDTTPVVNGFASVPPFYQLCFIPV

Experiment [10] has as its target Cytochrome P450 1A2 (Homo sapiens) (UniProt P05177). Kind of experiment: Cytochrome P450 Family 1 Subfamily A Member 2 (CYP1A2) small molecule antagonists: luciferase reporter qHTS assay (AID 1671199). Also: nearly all actives have a fitted effect of over 50% in size. Also: potency is read from the fitted curve at half-maximal effect. In a few lines:
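Steps: enzyme-substrate mix dispensed; test compounds and furafylline control pinned in; 10 min room temperature; NADPH regeneration solution added, 1 h; reaction stopped with luciferin detection reagent; luminescence read after 20 min.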

Experiment [11] has as its target Voltage-gated inwardly rectifying potassium channel KCNH2 (Homo sapiens) (UniProt Q12809). Briefly: Human Ether-a-go-go-Related Gene (hERG) channel small molecule antagonists: fluorescence cell-based qHTS assay (AID 1671200). In a few lines: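 Cell line hERG-U2OS; dye FluxOR II, 1 h RT dark; Tl+ stimulus; ex 480/em 540 nm, read each second for 2 min.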
For experiment [12], the target named is Cytochrome P450 3A4 (Homo sapiens) (UniProt P08684). Kind of experiment: Cytochrome P450 Family 3 Subfamily A Member 4 (CYP3A4) small molecule antagonists: luciferase reporter qHTS assay (AID 1671201). In a few lines: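 Room-temperature assay throughout: 10 min compound–enzyme/substrate preincubation, 1 h reaction after NADPH regeneration solution, 20 min detection. Luciferin formed from proluciferin substrate is quantified by luminescence.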
Sequence of Cytochrome P450 3A4 (Homo sapiens) (P08684 whole entry, looked up): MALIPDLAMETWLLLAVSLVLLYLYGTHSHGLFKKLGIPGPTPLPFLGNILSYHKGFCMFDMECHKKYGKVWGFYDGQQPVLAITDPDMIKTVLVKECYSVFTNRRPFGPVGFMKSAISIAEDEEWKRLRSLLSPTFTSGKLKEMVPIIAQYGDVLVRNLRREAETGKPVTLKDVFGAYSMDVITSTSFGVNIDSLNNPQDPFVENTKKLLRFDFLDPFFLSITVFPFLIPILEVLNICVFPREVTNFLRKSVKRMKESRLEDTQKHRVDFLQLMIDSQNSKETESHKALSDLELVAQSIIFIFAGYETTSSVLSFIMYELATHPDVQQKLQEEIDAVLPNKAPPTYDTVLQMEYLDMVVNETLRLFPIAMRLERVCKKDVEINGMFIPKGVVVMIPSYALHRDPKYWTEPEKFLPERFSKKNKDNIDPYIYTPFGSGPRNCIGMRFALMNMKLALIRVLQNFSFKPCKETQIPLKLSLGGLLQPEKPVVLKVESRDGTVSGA

Experiment [13] has as its target Nuclear receptor subfamily 1 group I member 2 (Rattus norvegicus) (UniProt Q9R1A7). Kind of experiment: Rat pregnane X receptor (rPXR) activation by small molecules, qHTS assay (AID 1346983). Also: nearly all actives have a fitted effect of over 20% in size. Particulars: rPXR luciferase reporter cells, One-Glo luminescence, 24 h; max activation: hits give high values. In a few lines: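 Luminescent readout (One-Glo luciferase, 30 min room temperature) followed 24 hr compound treatment at 37 C of rPXR cells plated 2,000 per well and preincubated 5hr; qHTS format with compounds delivered in DMSO.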

The target in experiment [14] is Nuclear receptor subfamily 1 group I member 2 (Homo sapiens) (UniProt O75469). Briefly: CYP3A4 induction through human pregnane X receptor (PXR) by small molecules, qHTS assay (AID 1346984). Also: nearly all actives have a fitted effect of over 40% in size. In a few lines: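 Induction measured in HepG2-based DPX-2 cells co-expressing human PXR and a CYP3A4 promoter-driven luciferase. After a 24-hour compound exposure, cells received CYP3A4 luciferin substrate at 3uM final for 3 hours, and light output was then recorded.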
Sequence of Nuclear receptor subfamily 1 group I member 2 (Homo sapiens) (O75469 whole entry, looked up): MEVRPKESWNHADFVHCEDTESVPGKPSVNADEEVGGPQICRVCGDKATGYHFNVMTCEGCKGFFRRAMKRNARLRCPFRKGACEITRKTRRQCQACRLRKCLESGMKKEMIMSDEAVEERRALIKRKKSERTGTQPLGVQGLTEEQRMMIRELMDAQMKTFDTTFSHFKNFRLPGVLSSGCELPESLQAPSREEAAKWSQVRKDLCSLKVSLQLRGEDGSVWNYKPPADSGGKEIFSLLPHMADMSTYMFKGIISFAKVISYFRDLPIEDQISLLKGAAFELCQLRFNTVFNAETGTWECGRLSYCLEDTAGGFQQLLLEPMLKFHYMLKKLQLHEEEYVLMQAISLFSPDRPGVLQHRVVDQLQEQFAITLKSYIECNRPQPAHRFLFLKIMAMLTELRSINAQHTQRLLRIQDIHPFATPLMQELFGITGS

Experiment [15] has the same target. Kind of experiment: Human pregnane X receptor (PXR) activation by small molecules, qHTS assay (AID 1346985). Also: nearly all actives have a fitted effect of over 40% in size. In a few lines: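 DPX-2 cells (HepG2 co-transfected with a PXR response element and a CYP3A4-promoter luciferase construct) were seeded at 2,000 per well, rested 5 hr at 37C, then exposed to DMSO-dissolved compounds for 24 hr. Activation was read as luciferase luminescence.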
% is scaled to controls: 0 for no effect and ±100 for the full control effect.

Sequence of Cytochrome P450 1A2 (Homo sapiens) (P05177 whole entry, looked up): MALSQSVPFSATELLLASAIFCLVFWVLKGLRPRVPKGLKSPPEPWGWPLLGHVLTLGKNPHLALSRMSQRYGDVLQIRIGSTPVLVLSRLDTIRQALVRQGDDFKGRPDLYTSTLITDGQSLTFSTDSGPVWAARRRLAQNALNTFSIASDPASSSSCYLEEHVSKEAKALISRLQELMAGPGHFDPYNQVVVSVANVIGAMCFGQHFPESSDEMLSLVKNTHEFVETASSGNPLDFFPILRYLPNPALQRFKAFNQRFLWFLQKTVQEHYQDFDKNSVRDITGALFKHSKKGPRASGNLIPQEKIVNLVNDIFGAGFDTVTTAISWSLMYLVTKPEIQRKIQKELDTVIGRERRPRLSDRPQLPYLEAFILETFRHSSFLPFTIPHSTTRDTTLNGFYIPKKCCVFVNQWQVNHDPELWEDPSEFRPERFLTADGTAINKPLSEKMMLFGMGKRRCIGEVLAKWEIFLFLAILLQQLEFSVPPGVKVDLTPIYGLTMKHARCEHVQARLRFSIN
Sequence of Nuclear receptor subfamily 1 group I member 2 (Rattus norvegicus) (Q9R1A7 whole entry, looked up): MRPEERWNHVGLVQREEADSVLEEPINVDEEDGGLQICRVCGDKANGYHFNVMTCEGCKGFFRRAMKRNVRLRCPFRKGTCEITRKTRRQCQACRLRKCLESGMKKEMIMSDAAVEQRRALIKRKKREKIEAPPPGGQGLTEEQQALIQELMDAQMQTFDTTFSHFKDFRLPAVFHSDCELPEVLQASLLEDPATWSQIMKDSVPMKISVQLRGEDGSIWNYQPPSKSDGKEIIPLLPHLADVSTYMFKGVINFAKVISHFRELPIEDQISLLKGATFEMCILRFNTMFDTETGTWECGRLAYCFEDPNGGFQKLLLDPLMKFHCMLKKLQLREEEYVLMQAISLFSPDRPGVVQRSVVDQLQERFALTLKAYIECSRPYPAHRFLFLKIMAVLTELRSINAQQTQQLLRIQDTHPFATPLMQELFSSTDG
Sequence of Cytochrome P450 2C19 (Homo sapiens) (P33261 whole entry, looked up): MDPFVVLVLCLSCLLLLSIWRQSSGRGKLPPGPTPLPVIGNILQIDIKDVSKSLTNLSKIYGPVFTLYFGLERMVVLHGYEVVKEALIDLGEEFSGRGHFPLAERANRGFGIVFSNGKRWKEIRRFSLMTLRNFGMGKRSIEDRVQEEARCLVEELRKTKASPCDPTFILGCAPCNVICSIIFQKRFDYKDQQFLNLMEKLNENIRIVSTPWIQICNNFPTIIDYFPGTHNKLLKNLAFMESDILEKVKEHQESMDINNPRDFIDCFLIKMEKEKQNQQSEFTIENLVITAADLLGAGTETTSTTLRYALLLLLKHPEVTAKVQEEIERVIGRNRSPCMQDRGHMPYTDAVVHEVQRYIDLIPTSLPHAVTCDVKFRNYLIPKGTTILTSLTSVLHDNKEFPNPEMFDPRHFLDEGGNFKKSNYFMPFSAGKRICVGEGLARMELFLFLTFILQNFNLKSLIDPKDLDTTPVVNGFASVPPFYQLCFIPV
Sequence of Cytochrome P450 2D6 (Homo sapiens) (P10635 whole entry, looked up): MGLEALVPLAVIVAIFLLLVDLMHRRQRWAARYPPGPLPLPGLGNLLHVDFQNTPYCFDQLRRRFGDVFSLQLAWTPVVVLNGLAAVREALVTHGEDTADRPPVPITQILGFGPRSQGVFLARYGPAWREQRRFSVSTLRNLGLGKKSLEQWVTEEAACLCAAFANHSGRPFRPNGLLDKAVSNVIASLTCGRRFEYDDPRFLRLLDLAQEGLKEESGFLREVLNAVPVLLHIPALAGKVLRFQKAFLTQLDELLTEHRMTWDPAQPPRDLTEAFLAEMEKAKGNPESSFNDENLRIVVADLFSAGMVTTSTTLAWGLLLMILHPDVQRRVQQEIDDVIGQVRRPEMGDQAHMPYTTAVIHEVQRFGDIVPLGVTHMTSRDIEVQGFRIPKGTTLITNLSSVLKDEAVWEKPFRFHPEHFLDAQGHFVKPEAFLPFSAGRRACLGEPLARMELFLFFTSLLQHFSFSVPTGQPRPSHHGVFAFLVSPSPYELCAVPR
Sequence of Voltage-gated inwardly rectifying potassium channel KCNH2 (Homo sapiens) (Q12809 whole entry, looked up): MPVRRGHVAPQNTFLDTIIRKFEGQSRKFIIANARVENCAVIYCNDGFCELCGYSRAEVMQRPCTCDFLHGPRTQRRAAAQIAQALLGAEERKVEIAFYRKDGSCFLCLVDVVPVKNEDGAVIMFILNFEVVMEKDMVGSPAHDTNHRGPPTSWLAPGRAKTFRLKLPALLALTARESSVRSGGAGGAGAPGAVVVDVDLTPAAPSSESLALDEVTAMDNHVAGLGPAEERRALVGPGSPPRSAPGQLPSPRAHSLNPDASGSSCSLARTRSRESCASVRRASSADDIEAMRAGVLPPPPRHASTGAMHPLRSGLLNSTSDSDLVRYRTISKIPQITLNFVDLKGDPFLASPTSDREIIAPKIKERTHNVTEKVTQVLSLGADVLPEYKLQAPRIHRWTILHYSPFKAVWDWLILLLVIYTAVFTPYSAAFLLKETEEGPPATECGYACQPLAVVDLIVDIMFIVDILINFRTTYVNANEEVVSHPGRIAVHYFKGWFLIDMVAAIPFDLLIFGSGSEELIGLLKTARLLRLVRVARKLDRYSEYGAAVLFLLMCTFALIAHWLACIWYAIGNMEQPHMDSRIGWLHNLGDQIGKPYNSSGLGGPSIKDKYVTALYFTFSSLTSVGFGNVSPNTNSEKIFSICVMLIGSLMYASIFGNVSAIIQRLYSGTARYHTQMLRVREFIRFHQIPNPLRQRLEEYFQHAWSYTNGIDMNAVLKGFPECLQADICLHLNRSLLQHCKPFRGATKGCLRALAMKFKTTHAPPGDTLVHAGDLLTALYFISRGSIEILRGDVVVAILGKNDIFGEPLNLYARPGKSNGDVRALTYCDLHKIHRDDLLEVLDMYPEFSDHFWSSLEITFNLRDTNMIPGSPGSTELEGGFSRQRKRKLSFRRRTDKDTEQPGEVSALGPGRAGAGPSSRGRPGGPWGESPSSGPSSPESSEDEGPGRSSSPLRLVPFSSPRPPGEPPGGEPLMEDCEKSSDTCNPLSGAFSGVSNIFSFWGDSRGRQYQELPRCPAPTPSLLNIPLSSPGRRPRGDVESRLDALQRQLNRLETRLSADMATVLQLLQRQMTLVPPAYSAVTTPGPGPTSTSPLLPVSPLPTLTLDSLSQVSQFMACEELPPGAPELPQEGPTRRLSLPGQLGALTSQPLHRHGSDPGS

For `CC(C)(N)C#N`, the Potency entry in experiment [1], in experiment [3], in [5], in experiment [6], in [7] and in [8] was “inactive” in each case. For the same molecule, the Potency result in experiment [9], in experiment [10], in [11] and in experiment [12] was “inactive” each time. Besides, the outcome in [2] and in experiment [4] was inactive.

As for `N[C@H](C(=O)O)[C@@H](O)c1ccc(O)c(O)c1`, the Potency result in [1], in experiment [3], in [5], in experiment [6], in experiment [14] and in [15] was “inactive” throughout. In addition, the Potency entry in experiment [7], in [8], in experiment [9], in experiment [10], in [11] and in experiment [12] was “inactive” in each case. The molecule was called inactive in experiment [2] and in [4]. Further, the max activation in [13] is -4.66%.

On to `CCCC(C)C(=O)OCC` (configuration not stated), for which the Potency entry in [1], in experiment [3], in experiment [5], in experiment [6], in experiment [7] and in [8] was “inactive” throughout. Moreover, the Potency entry in experiment [9], in [10], in experiment [11] and in experiment [12] was “inactive” in each case. The result in [2] and in [4] was inactive.

Regarding `Cc1nc(C2CCCCC2)c(-c2ccc(S(N)(=O)=O)c(F)c2)o1`, the Potency entry in experiment [1], in experiment [3], in experiment [5], in experiment [10] and in experiment [11] was “inactive” in each case. In addition, the outcome in [2] and in experiment [4] was inactive. Also, the Potency in experiment [6] is 21.1 µM (active); in [7], 13.8 µM (active); in [8], 38.9 µM (active); in experiment [9] it was 3.47 µM (active).

Regarding `CO[C@@]1(NC(=O)C(C(=O)O)c2ccc(O)cc2)C(=O)N2C(C(=O)O)=C(CSc3nnnn3C)CO[C@@H]21` (some centres not stated), the Potency result in [1], in experiment [3], in [5], in [6], in experiment [14] and in experiment [15] was “inactive” each time. The Potency result in experiment [7], in experiment [8], in experiment [9], in experiment [10], in experiment [11] and in experiment [12] was “inactive” each time. For the same molecule, the result in experiment [2] and in experiment [4] was inactive. The max activation in experiment [13] was -4.79%.

As for `Nc1ccn([C@@H]2O[C@H](CO)[C@@H](O)C2O)c(=O)n1` (some centres not stated), the Potency result in experiment [1], in [3], in experiment [5], in [6], in experiment [15] and in experiment [7] was “inactive” in each case. Also, the Potency result in experiment [9], in [10], in experiment [11] and in [12] was “inactive” in each case. Further, the molecule was called inactive in experiment [2] and in experiment [4]. The max activation in experiment [13] was -0.294%.

On to `Cc1ccc(-c2ccccc2C#N)cc1`, for which the Potency entry in [1], in experiment [3], in experiment [5], in [6] and in [7] was “inactive” in each case. Moreover, the call in experiment [2] and in experiment [4] was inactive. Also, the values for the Potency in experiment [8], in experiment [9] and in experiment [10] were 17.4 µM (active), 15.5 µM (active) and 13.8 µM (active), respectively.

As for `CC(C)COC(=O)c1ccc(N)cc1`, the Potency result in [1], in experiment [3], in [5], in [14], in experiment [15] and in experiment [7] was “inactive” in each case. Also, the Potency result in experiment [11] is “inactive”. Besides, the result in experiment [2] and in experiment [4] was inactive. For the same molecule, the Potency is 21.1 µM (active) in [6], 21.9 µM (active) in [8], 13.8 µM (active) in [9] and 6.92 µM (active) in experiment [10]. In experiment [13], the max activation was 0.562%.

In the case of `Nc1c2c(nc3c1CCC3)CCCC2`, the Potency entry in [1], in experiment [3], in experiment [5], in experiment [6], in experiment [14] and in [15] was “inactive” throughout. The Potency result in experiment [8], in experiment [9], in experiment [10], in [11] and in [12] was “inactive” throughout. For the same molecule, the result in experiment [2] and in experiment [4] was inactive. Also, the max activation in experiment [13] was -1.69%. Moreover, in [7], the Potency was 8.71 µM (active).
